# In PubChem BioAssay (NCI):
# This is part of a sample that, as a whole, favours compounds with a hit. Of some 79,000 tested, about 15% had one in any assay. Unmarked numbers belong to inactive results. Calls of active or inactive are those of the source. No stated cut-off is given here; in the data, active means growth inhibition above about 70%; inactive means the rest.
# How the values were obtained:
# [1] = NCI Yeast Anticancer Drug Screen. Data for the rad50 strain (AID 155);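 further: 0% = growth of vehicle-only cultures of the same strain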; details: S. cerevisiae rad50 strain growth inhibition; at 50.0 µM; hits give high values
# Outline: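 A DNA repair-deficient yeast mutant serves as the test organism; compound-induced growth inhibition is calculated against vehicle-treated cells.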
# [2] = NCI Yeast Anticancer Drug Screen. Data for the mec2-1 strain (AID 157); details: S. cerevisiae mec2-1 strain, at 50.0 µM, hits give high values
# Outline: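 Mutant yeast (mec2-1) grown with compound; growth inhibition relative to vehicle control reported.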
# [3] = NCI Yeast Anticancer Drug Screen. Data for the sgs1 mgt1 strain (AID 161);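 further: 0% = growth of cultures given vehicle only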; details: S. cerevisiae sgs1 mgt1 strain, at 50.0 µM, hits give high values
# Outline: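 This yeast growth screen uses a strain with defined DNA-repair lesions; compound-treated growth is compared with vehicle-treated growth.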
# [4] = NCI Yeast Anticancer Drug Screen. Data for the cln2 rad14 strain (AID 165);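 further: 0% = growth equal to vehicle treated cultures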; details: S. cerevisiae cln2 rad14 strain, at 50.0 µM, hits give high values
# Outline: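 Readout is yeast growth inhibition versus vehicle-treated controls, using a strain with cln2 and rad14 alterations exposed to compound.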
# [5] = NCI Yeast Anticancer Drug Screen. Data for the bub3 strain (AID 167); details: S. cerevisiae bub3 mutant strain, at 50.0 µM, hits give high values
# Outline: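 Inhibition values come from growth of compound-treated mutant yeast normalised to vehicle-treated controls.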
# [6] = NCI Yeast Anticancer Drug Screen. Data for the mlh1 rad18 strain (AID 175); details: S. cerevisiae mlh1 rad18 strain growth inhibition; at 50.0 µM; hits give high values
# Outline: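 Genetically defined yeast (DNA repair-deficient) exposed to compounds; growth inhibition determined relative to vehicle.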
SMILES,growth inhibition [1],growth inhibition [2],growth inhibition [3],growth inhibition [4],growth inhibition [5],growth inhibition [6]
c1ccc(-c2ccc[n+](C[n+]3cccc(-c4ccccn4)c3)c2)nc1,10.2%,-10.5%,-22.9%,-8.5%,-3.8%,33.1%
Cc1ccc(/C=C/C(=N/Nc2ccccc2)C(C)CN(C)C)cc1 (configuration not stated),-3.2%,-10.1%,-3.25%,-15.3%,-1.35%,-5%
Cn1c(=O)c2c(nc3n(C)c(=O)c4ccccc4n23)n(C)c1=O,64.7%,32.8%,-8.15%,7.3%,5.45%,45.6%
O=[N+]([O-])c1ccc2[nH]nc(OCc3ccccn3)c2c1,35%,33.4%,-23.8%,28.1%,7.15%,20.9%
Cc1ccc(N=Nc2c(N)nc(N)[nH]c2=O)c(C)c1,14.9%,-4.8%,-11.9%,9.6%,15.7%,19.8%
O=c1oc(-c2cccc(C[n+]3ccccc3)c2)nc2cc(Cl)ccc12,-14.9%,-6.8%,-11.4%,-0.45%,-7.1%,-4.75%
CCCNC(=O)N(CCN(C)C)S(=O)(=O)c1ccc(Cl)cc1,-38.9%,-6.75%,-13.6%,-18.9%,-21.1%,-17.4%
COc1cc(CN2CCCCC2)cc2cc(C(=O)O)c(=O)oc12,8.75%,7.55%,-34.9%,-1.15%,-15.3%,-11.9%
Cc1c(I)sc(I)c1I,39.6%,1.75%,30.9%,12.9%,4.1%,12.6%
Oc1ccc(Cl)cc1CC(=S)N1CCOCC1,11.1%,1.3%,0.45%,-10.4%,3.4%,-3.9%
Cc1cc(NC(=O)NCCCCCCNC(=O)Nc2cc(C)on2)no1,4.95%,1.2%,1.7%,-7.75%,14.6%,0.35%
S=c1cc(-c2ccccc2)oc2ccccc12,9.35%,10.8%,-1.1%,6.85%,4.85%,-2.8%
CCOC(=O)CC(C)C(Br)(C(=O)OCC)C(=O)OCC (configuration not stated),47.5%,93.5% (active),89.4% (active),20.5%,93.4% (active),95.4% (active)
O=c1[nH]cccc1O,5.2%,5.5%,-17%,10.4%,-8.8%,7.25%
Nc1nc(N)[n+]([O-])c(N)c1NCO,-4.85%,2.9%,-40%,-50.8%,-14%,-25.3%
O=C(Nc1ccc(Cl)cc1)c1cc2c(cc1Cl)Sc1nccn1S2(=O)=O,-4.85%,-11.7%,-1.65%,-25.4%,2.35%,16.9%
OCc1c(CO)c2cccn2c2c1cnn2-c1ccccc1,11.3%,1.45%,23.9%,-64.9%,-8.2%,11.2%
CCOC(=O)c1cc(OC(C)=O)c2ccccc2c1,26.9%,9.2%,41.5%,15.8%,61.5%,41.5%
c1cncc(C2c3[nH]c4ccccc4c3CCN2CCN2CCCCC2)c1 (configuration not stated),-32.8%,-46.5%,-9.4%,-4.35%,-37.5%,-34.4%

SMILES,growth inhibition [1],growth inhibition [2],growth inhibition [3],growth inhibition [4],growth inhibition [5],growth inhibition [6]
COC(=O)CC(NC(=O)OCc1ccccc1)C(=O)NCC(=O)NCC(=O)O (configuration not stated),15.8%,12.7%,-5.65%,14.3%,-4.7%,2.5%
COc1ccc(Cc2ccccc2C(=O)c2ccc(OC)cc2)cc1,-14.7%,-13.8%,0.05%,-4.65%,4.6%,-14.8%
O=C1C2CC3C(C2)C13,-1.55%,-6.9%,-8.05%,-5.9%,-10.2%,11.5%
Cc1cccc(CBr)c1-c1c(C)cccc1CBr,-19.2%,10.8%,10.1%,-31.1%,27.6%,-0.65%
[N-]=[N+]=C(C(=O)OCC#CCOC(=O)C(=[N+]=[N-])S(=O)(=O)c1ccccc1)S(=O)(=O)c1ccccc1,-8.95%,-20.6%,12.8%,-31.6%,-8.95%,-17.1%
O=C(Cc1nccc2c1[nH]c1ccccc12)OC1C#CCSCC#C/C=C\1 (configuration not stated),-0.55%,17.8%,9.5%,-14.7%,12.3%,-1.15%
CCN(CC)c1ccc(-c2c3ccccc3nc3ccccc23)cc1,-5.05%,-7.75%,7.45%,-12.4%,-17.1%,-3.5%
COC(=O)/C(C#N)=C\N1CCNC1=S,-54.8%,-62.8%,-35.9%,-15.9%,-10.4%,-19.5%
O=C1CCCCC1CN1CCOCC1 (configuration not stated),-37.5%,-24.2%,-5.3%,-6.45%,-22.1%,-16.4%
N/N=C(/c1ccc(Cl)cc1)N1CCOCC1,15.4%,1.1%,3.8%,-8.6%,-18%,5.35%
CC1=CC(C)(C)NC(=S)N1c1ccc(C)cc1S(=O)(=O)O,28.5%,-1.7%,-18%,-16.2%,7.95%,27.9%
c1ccc(-c2csc3[n+]2CCN3)cc1,18.6%,13.9%,12.8%,5.3%,2.8%,14.2%
Nc1ncnc2oc(-c3ccccc3)nc12,1.3%,-0.85%,-6.35%,-40%,-4.25%,13.7%
CCO[C@H]1OC(=O)[C@@H]2C(c3ccc([N+](=O)[O-])cc3)=NO[C@H]12,-12%,-32.5%,-12.9%,2.7%,4.85%,-29.8%
CCCCOC(=O)NC(Nc1ccc(S(=O)(=O)Nc2ccc(OC)nn2)cc1)(C(F)(F)F)C(F)(F)F,-8.25%,-1.5%,-10.1%,5%,-9.55%,2.95%
N#CCC(=O)N1CCCCCCC1,20.4%,-8.9%,2.7%,0%,6.05%,0%
C=CCNCc1cc(Cl)cc(Cl)c1O,-8.35%,-4.4%,-19.1%,-51.1%,-10.2%,17.2%
CCCCCCCCCCCC(=O)N/N=C(\c1ccccc1)c1ccc(Cl)cc1,91.5% (active),88.2% (active),93.5% (active),86.9% (active),76.5% (active),91.3% (active)
